The supplement of paper PMC4206461
Values without a mark were called inactive.

Experiments:
[1] = system: Pseudomonas aeruginosa PA14 dppA1-A5 penta mutant + pBBR5.DppA1 (PA14_58350); assay: respiration area under curve with compound as sole nitrogen source, 24 h (OmniLog AUC (arbitrary units)); higher = more respiration / better utilisation as nitrogen source, active = 2000 or more
Description: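 Biolog Phenotype MicroArray plates PM6-PM8: each di/tripeptide is the sole nitrogen source. Tetrazolium reduction was read in the OmniLog for 24 h at 37°C and summarised as area under the respiration curve (arbitrary units). Values below 2000 count as no respiration. Strain is the SBP penta mutant complemented with DppA1 on a plasmid under its native promoter. Lys/His/Cys peptides are excluded.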

[2] = system: Pseudomonas aeruginosa PA14 wild type; assay: as above
Description: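 Biolog Phenotype MicroArray plates PM6-PM8: each di/tripeptide is the sole nitrogen source (IF-0 medium with succinate/ferric citrate and dye mix A). Tetrazolium reduction was read in the OmniLog every 15 min for 24 h at 37°C and summarised as area under the respiration curve (arbitrary units). The paper counts values below 2000 as no respiration and above 8000 as solid respiration. Replicate datasets are averaged.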

| Structure (SMILES) | respiration area under curve [1] | respiration area under curve [2] |
| --- | --- | --- |
| C[C@H](N)C(=O)N[C@@H](CC(N)=O)C(=O)O (plate: PM6) | 7840 (active) | 8960 (active) |
| C[C@H](NC(=O)[C@@H](N)Cc1c[nH]c2ccccc12)C(=O)O (plate: PM7) | 2360 (active) |  |
| CC(C)[C@H](NC(=O)CN)C(=O)O (plate: PM6) | 1820 |  |
| CC[C@H](C)[C@H](NC(=O)CN)C(=O)O (plate: PM8) | 4580 (active) |  |
| N[C@@H](Cc1ccc(O)cc1)C(=O)N[C@@H](Cc1c[nH]c2ccccc12)C(=O)O (plate: PM7) | 2730 (active) | 3280 (active) |
| C[C@@H](O)[C@H](N)C(=O)N[C@@H](CCC(=O)O)C(=O)O (plate: PM7) | 5630 (active) | 7240 (active) |
| CSCC[C@H](N)C(=O)N[C@@H](CCC(=O)O)C(=O)O (plate: PM7) | 1490 | 1960 |
| N[C@@H](Cc1c[nH]c2ccccc12)C(=O)N[C@@H](CO)C(=O)O (plate: PM7) | 2890 (active) | 4810 (active) |
| NCC(=O)N1CCC[C@H]1C(=O)O (plate: PM6) | 7310 (active) |  |
| N[C@@H](Cc1ccccc1)C(=O)N[C@@H](CCC(=O)O)C(=O)O (plate: PM8) | 2880 (active) | 2920 (active) |
| N[C@@H](Cc1ccc(O)cc1)C(=O)N[C@@H](Cc1ccc(O)cc1)C(=O)O (plate: PM7) | 6170 (active) | 7080 (active) |
| N[C@@H](CO)C(=O)N1CCC[C@H]1C(=O)O (plate: PM7) | 12700 (active) | 14600 (active) |
| N[C@@H](Cc1ccccc1)C(=O)NCC(=O)NCC(=O)O (plate: PM8) | 7350 (active) |  |
| C[C@@H](N)C(=O)NCC(=O)NCC(=O)O (plate: PM8) | 46.7 | 211 |
| N[C@@H](Cc1c[nH]c2ccccc12)C(=O)NCC(=O)O (plate: PM7) | 1010 |  |
| NCC(=O)NCC(=O)O (plate: PM6) | 2050 (active) |  |
| CC(C)C[C@H](N)C(=O)N[C@@H](CC(N)=O)C(=O)O (plate: PM8) | 11100 (active) | 12400 (active) |

| Structure (SMILES) | respiration area under curve [1] | respiration area under curve [2] |
| --- | --- | --- |
| CC(C)C[C@H](N)C(=O)N[C@@H](Cc1ccccc1)C(=O)O (plate: PM6) | 4550 (active) | 6750 (active) |
| CSCC[C@H](N)C(=O)NCC(=O)O (plate: PM7) | 3910 (active) | 5050 (active) |
| C[C@H](N)C(=O)N[C@@H](C)C(=O)O (plate: PM6) | 7210 (active) | 8430 (active) |
| C[C@@H](O)[C@H](N)C(=O)N1CCC[C@H]1C(=O)O (plate: PM7) | 10700 (active) | 13000 (active) |
| CSCC[C@H](N)C(=O)N[C@@H](Cc1c[nH]c2ccccc12)C(=O)O (plate: PM7) | 2980 (active) | 3640 (active) |
| C[C@@H](O)[C@H](N)C(=O)N[C@@H](CC(=O)O)C(=O)O (plate: PM8) | 3640 (active) | 5680 (active) |
| C[C@@H](O)[C@H](NC(=O)CN)C(=O)O (plate: PM6) | 2750 (active) |  |
| CC(C)[C@H](N)C(=O)N[C@@H](CCC(N)=O)C(=O)O (plate: PM8) | 7140 (active) | 9290 (active) |
| CC(C)[C@H](N)C(=O)N[C@@H](CC(N)=O)C(=O)O (plate: PM7) | 10400 (active) | 12300 (active) |
| NCC(=O)N[C@@H](Cc1ccc(O)cc1)C(=O)O (plate: PM6) | 1420 |  |
| N[C@@H](Cc1ccccc1)C(=O)N[C@@H](Cc1ccccc1)C(=O)O (plate: PM7) | 5690 (active) | 5220 (active) |
| CC(C)C[C@H](N)C(=O)N[C@H](CC(C)C)C(=O)O (plate: PM8) | 284 | 0 |
| CC(C)[C@H](N)C(=O)N1CCC[C@H]1C(=O)O (plate: PM8) | 10300 (active) | 12700 (active) |
| CC(C)C[C@@H](N)C(=O)N[C@@H](Cc1ccc(O)cc1)C(=O)O (plate: PM8) | 21.2 | 36.8 |
| N[C@@H](Cc1c[nH]c2ccccc12)C(=O)N[C@@H](Cc1ccc(O)cc1)C(=O)O (plate: PM7) | 292 | 1070 |
| C[C@H](NC(=O)[C@@H](N)CCCN=C(N)N)C(=O)O (plate: PM6) | 8610 (active) |  |
